Assay outcomes from PubChem BioAssay.
PKA-R2B act: PKA-R2B complex activation; 0.079% of 340,000 active; AID 504700; PKA-R2B holoenzyme dissociation, Cy5-IP20 fluorescence polarization; R2B truncated from residue 108, S112A mutant; 0% DMSO only, 100% 113 µM cGMP; activation, % at 11.4 µM; P22694+P31323;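 active means activation above a cutoff set at the mean over all compounds plus 3 SD, cut at about 18% in these data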;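 further: higher means more holoenzyme dissociation and a rise in polarization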
PKA-R1A act: activates the PKA-R1A holoenzyme complex; PKA-R1A dissociation, Cy5-IP20 fluorescence polarization; scaled: DMSO 0%, 113 µM cGMP 100%; activation, % at 11.4 µM; 0.083% of 340,000 active;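 active means percent activation above the mean of all tested compounds plus 3 SD, cut at about 19% in these data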;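 further: higher means more PKAc released from R1A so a rise in polarization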
HDAC3 inh: blocks human histone deacetylase 3 | AID 2718 | inhibition, % at 8.3 µM | recombinant HDAC3, fluorogenic peptide/trypsin coupled, fluorescence | 0.15% of 320,000 active; in the data active means inhibition above about 26%, passing the limit was not always enough; inconclusive means no clear call, values can overlap the other calls
Target sequence (O15379 whole entry, looked up): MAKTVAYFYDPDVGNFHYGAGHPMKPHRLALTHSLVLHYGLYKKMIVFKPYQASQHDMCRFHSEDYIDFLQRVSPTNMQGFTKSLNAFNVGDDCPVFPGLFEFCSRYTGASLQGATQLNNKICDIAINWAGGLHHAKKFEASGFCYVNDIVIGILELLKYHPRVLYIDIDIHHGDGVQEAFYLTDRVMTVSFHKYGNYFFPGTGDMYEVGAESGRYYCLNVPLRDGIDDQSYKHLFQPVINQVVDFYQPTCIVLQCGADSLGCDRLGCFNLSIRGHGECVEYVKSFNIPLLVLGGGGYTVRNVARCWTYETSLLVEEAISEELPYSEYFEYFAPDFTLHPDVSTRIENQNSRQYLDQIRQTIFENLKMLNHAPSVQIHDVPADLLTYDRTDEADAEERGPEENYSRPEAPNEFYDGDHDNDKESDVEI
Rtt109 HAT inh: C. albicans Rtt109 histone acetyltransferase inhibition. Q5AAJ8. 0.16% of 330,000 active. inhibition, % at 34.9 µM. purified Rtt109/Vps75, ThioGlo CoA-SH fluorescence, 4 h;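 active means inhibition of at least 50% in every replicate; inconclusive means best replicate reaches 50% inhibition but some replicates fall short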
* = called active by the depositor; ? = inconclusive; · = no result given. Sampled rows, rich in hits. Any-hit rate of the full collection: about 0.43%.

SMILES	PKA-R2B act	PKA-R1A act	HDAC3 inh	Rtt109 HAT inh
O=S(=O)(c1cc(F)ccc1F)N1CCN(c2ncnc3ccccc23)CC1	3.0	4.0	-2.0	1.8
Cc1ccc(/C=C/C(=O)Nc2ccc(S(N)(=O)=O)cc2)o1	-7.1	3.8	0.8	10.7
COC(=O)c1ccc(NC(=O)Cn2nnc3ccccc32)cc1	-8.9	4.3	-5.4	1.6
COc1cc2c(C(=O)N3CCN(c4ccccc4F)CC3)cn(C)c(=O)c2cc1OC	-1.2	2.8	44.5*	-3.4
Cc1ccc(Nc2nc(N/N=C/c3c[nH]c4ccccc34)nc(N3CCOCC3)n2)cc1	3.6	-3.4	25.5*	2.4
CCSC1=NCCN1C(=O)c1ccc(S(=O)(=O)N(C)C)cc1	-3.6	-7.8	-5.5	-3.3
Cc1ccc(NC(=O)COCC(=O)Nc2ccc(F)cc2)cc1	-4.7	-1.7	-3.7	4.3
CC[n+]1c(C)sc2cc(C)ccc21	5.1	9.4	3.8	85.4*
CCN1/C(=C/c2ccc3cc(C)ccc3[n+]2CC)Sc2ccccc21	2.6	-5.3	18.9	?
O=C(CCCCCNC(=S)Nc1ccc(Cl)cc1)C[N+](=O)[O-]	-10.1	-12.2	9.2	-8.0
Cc1c(-c2cc(C(=O)O)no2)cnn1C	-3.2	-3.8	8.3	3.6
Cc1ccc(C(=O)n2nnc3ccccc32)cc1	·	·	96.7*	·
NC(=O)C1=C[C@H](c2ccccc2)C[C@H](OCc2ccc(CO)cc2)O1	6.7	1.2	28.1*	-2.0
C[n+]1c2n(c3ccccc31)N=C(c1ccccc1)CS2	4.0	0.2	31.2*	-13.1
CC(C)NC(=O)Nc1cccc2c1O[C@H](CN(C)C(=O)NC1CCCCC1)[C@@H](C)CN([C@H](C)CO)C2=O	-12.8	-6.7	4.2	7.8
O=C(NCc1ccccn1)c1cccc(S(=O)(=O)NCc2ccccc2)c1	-10.0	-5.5	-5.8	-9.1
CCCCS(=O)(=O)c1sc2nc(C)cc(C)c2c1N	-3.8	3.4	-1.9	54.9*
O=C1C=C(c2ccc(CO)cc2)C[C@@H](c2ccc(F)cc2)C1	-10.5	3.1	·	·
COC(=O)C1=NNC2(c3ccc(Cl)cc3)C(=O)N(c3ccccc3)C(=O)C12 (stereo not drawn)	-1.4	-12.8	34.1*	-0.3
COc1cc(OC)cc(-c2nnc(NC(=O)c3ccc4c(c3)OCCO4)o2)c1	-15.1	4.8	-8.5	-6.9
CC(NCC(=O)Nc1ccccc1C(=O)NC1CC1)c1ccc(F)cc1F (stereo not drawn)	-21.0	0.8	-3.7	-1.1
CCS(=O)(=O)N1CCC(C(=O)Nc2ccccc2OC)CC1	-6.9	0.5	-0.4	-4.5
C[n+]1c2n(c3ccccc31)N=C(c1ccc(-c3ccccc3)cc1)CS2	0.8	2.1	·	21.9
CC(NCC(O)COC1CCC(C(C)(C)C)CC1)c1ccccc1 (stereo not drawn)	-7.9	-8.6	-17.0	60.0*
Cc1ccc(/C=C/C(=O)NCc2ccc(S(N)(=O)=O)cc2)o1	1.3	2.5	·	72.4*
SMILES	PKA-R2B act	PKA-R1A act	HDAC3 inh	Rtt109 HAT inh
Cc1cc(C(=O)Nc2ccncc2)c(C)o1	-3.2	6.9	·	50.6*
CCOC(=O)/C(C#N)=C/c1ccc(SC)cc1	9.1	-3.9	0.6	7.5
Cc1ccc2sc(C)[n+](CCO)c2c1	8.1	2.2	10.7	103.5*
Cc1ccc(S(=O)(=O)N(C)CCCC(=O)NC(C)(C)CO)cc1	-2.7	3.0	-0.6	0.0
O=C(Nc1ccccc1O)c1ccc(NS(=O)(=O)c2cccc3cccnc23)cc1	-4.8	-1.4	102.7*	3.5
CCOc1ccc(C(=O)CC(C(=O)O)N2CCCCC2)cc1 (stereo not drawn)	18.5*	-4.6	0.7	-0.6
O=C1c2cc(O)c(O)cc2S(=O)(=O)C1c1ccccc1 (stereo not drawn)	-18.0	5.2	1.6	-6.6
O=[N+]([O-])c1cc(S(=O)(=O)C(F)(F)F)ccc1NCC1CCCO1 (stereo not drawn)	-16.8	0.2	7.6	4.1
CCOC(=O)C1CCCN(c2cc(=O)n(C3CCCCC3)c(=O)[nH]2)C1 (stereo not drawn)	5.2	-0.6	2.5	58.6*
CCN=C1SC(C(=O)Nc2cccc(Br)c2)CC(=O)N1CC (stereo not drawn)	1.5	-4.0	-23.9	-2.3
COc1ccccc1NC(=O)c1ccc([N+](=O)[O-])o1	·	·	-1.6	·
COc1ccc(C(=O)C(C)OC(=O)COc2ccccc2)cc1 (stereo not drawn)	-3.2	1.8	-3.9	-5.2
CN(CC(=O)NCc1ccccc1Cl)S(=O)(=O)c1ccc2c(c1)n(C)c(=O)c(=O)n2C	0.1	-10.5	-1.7	-4.7
CCN1/C(=C/c2ccc3cc(C)ccc3[n+]2CC)Sc2cc(C)c(C)cc21	-8.2	0.3	·	96.0*
CC(=O)Nc1ccc(NC(=O)C(C)Oc2ccccc2C(=O)NCc2ccccc2)cc1 (stereo not drawn)	-8.0	10.1	5.7	15.4
CCOC(=O)CSC(=S)NC(=O)c1ccc(OC)cc1	-7.2	-1.5	78.7*	7.9
Cn1c(=O)c2c(nc(NC3CCCCC3)n2Cc2ccccc2)n(C)c1=O	-0.4	-1.3	-3.9	2.6
CN(C)c1ccc(C(=O)n2nnc3ccccc32)cc1	10.7	7.2	90.6*	22.9
CCOC(=O)N1CCN(Cc2c(O)ccc3ccccc23)CC1	-1.7	-2.4	-0.9	133.2*
Cc1ccccc1C(=O)NC(NC(=S)Nc1ccc(S(N)(=O)=O)cc1)C(Cl)(Cl)Cl (stereo not drawn)	0.9	-10.7	1.7	58.3*
Cc1nn(C(=O)c2cccs2)c(N)c1-c1ccccc1	-2.3	-8.8	-4.6	-1.9
COc1cccc(NC(=O)CCSc2ccc(C)cc2)c1	7.2	-16.3	0.8	2.9
CCc1sc(C(=O)Nc2ncccc2O)cc1C	-10.0	7.7	76.0*	-6.2
Cc1ccc(C(=O)NCCCNC(=O)COc2ccc(C)c(C)c2)cn1	-10.6	-6.9	-2.4	55.2*
CCOC(=O)Cc1nnc(NC(=O)CSc2nnc3c(n2)[nH]c2ccccc23)s1	-2.8	3.5	64.6*	-0.6
SMILES	PKA-R2B act	PKA-R1A act	HDAC3 inh	Rtt109 HAT inh
CC(C)CC(=O)NS(=O)(=O)c1ccc(NS(C)(=O)=O)cc1	4.2	1.7	2.0	9.7
Cc1cccc(C)c1NC(=O)CNC(=O)CNC(=O)c1ccc2c(c1)OCO2	-2.8	-1.4	6.8	-6.3
CCCc1cc(=O)[nH]c(SCC(=O)CSc2nc(CCC)cc(=O)[nH]2)n1	-15.8	-4.2	45.2*	-15.9
Cc1cc(C)c2c(=O)n(CC(=O)Nc3cccc(Cl)c3C)sc2n1	-9.0	-0.4	-0.4	150.2*
Cc1cccc(-n2c(CNC(=O)COc3ccccc3)nnc2SCC(=O)Nc2nccs2)c1	-1.5	-5.0	3.4	-9.1
Cc1ccc(C(=O)C2=C(O)C(=O)N(Cc3ccco3)C2c2ccc(N(C)C)cc2)o1 (stereo not drawn)	-1.7	-4.3	4.2	21.0
O=C(c1cccc(F)c1)n1nnc2ccccc21	9.2	4.2	0.0	-0.9
CCCCCCCCCCCCCCCCn1cc[n+](C)c1	-10.1	-2.6	?	95.0*
CN(CCc1ccccc1)C(=O)c1ccc(NC(=O)Cc2ccc(NC(=O)C3CCN(C(=O)c4ccccc4)CC3)cc2)cc1	1.7	-0.3	·	-1.7
